# High-throughput results from PubChem BioAssay.
# A selection: hits, their analogues and other compounds. The true share with any hit is near 21%.
# Pf growth 96h – Primary qHTS for delayed death inhibitors of the malarial parasite plastid, 96 hour incubation; Potency, µM (series often up to 28.7 µM), for inactives: at the highest dose activity change, negative = inhibition, most hits filed as inhibitors; 320,000 compounds, 6.9% hits; P. falciparum luciferase reporter growth, 96 h; also: potency is read from the fitted curve at half-maximal effect; % is scaled to controls: 0 for no effect and ±100 for the full control effect
#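 Delayed-death screen, second-generation endpoint: infected erythrocytes, 2% hematocrit, 0.05% parasitemia final; 96 hours at 37 C, 5% CO2; luciferase detection reagent; luminescence decrease equals reduced growth.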
# Shiga inhibitor – A qHTS for Small Molecule Inhibitors of Shiga Toxin; AID 2315, 2010; 290,000 compounds, 9.2% hits; Vero cells, Shiga toxin protein synthesis inhibition reporter; inhibition, % at 38.7 µM; in the data active = inhibition mostly above about 28%, no sharp cut-off; inactive = mostly below about 43%; also: 0% is about no effect
# NS1 function inh – qHTS Assay for Inhibitors of Influenza NS1 Protein Function; Potency, µM (highest dose often 46.1 µM), for inactives: top-dose activity, positive = more growth; 270,000 compounds, 0.4% hits; AID 2326, 2010; calls by dose curve; also: potency is read from the fitted curve at half-maximal effect; actives are rising curves; nearly all actives have a fitted effect of over 50% in size
#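 OD600 was taken as the measure of yeast growth restored by compound in an NS1-expressing S. cerevisiae strain. Cells had been washed out of glucose medium and diluted 1:100 into galactose -URA medium, pH 6.0.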
# Cycloheximide cs – Cycloheximide Counterscreen for Small Molecule Inhibitors of Shiga Toxin. AID 2314, 2010. 300,000 compounds, 12% hits. max response, %. cell reporter, cycloheximide protein synthesis inhibition counterscreen; in the data active = max response mostly above about 13%, no sharp cut-off; inactive = mostly below about 14%; also: read at 38.3 µM for the half of the compounds with a filed dose; 0% is about no effect
# Pf growth 48h – Primary qHTS for delayed death inhibitors of the malarial parasite plastid, 48 hour incubation; Potency, µM (series often up to 28.7 µM), inactives show at the top dose activity change, negative = inhibition, most hits filed as inhibitors; P. falciparum luciferase growth in erythrocytes, 48 h; 310,000 compounds, 5.9% hits; also: potency is read from the fitted curve at half-maximal effect; % is scaled to controls: 0 for no effect and ±100 for the full control effect
#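 Firefly luciferase activity from engineered P. falciparum reports growth; inhibitors lower the luminescent signal. Cultures contained 2% hematocrit erythrocytes at 0.1% final parasitemia.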
# Starred values were filed as active, the others as inactive; ? = inconclusive; . = no result given. Unless noted, calls follow the shape of the dose curve; as a rule, active = well fitted inhibition curve with a large enough effect; inconclusive = small, poorly fitted or top-dose-only effect, or another doubt; inactive = no such curve, though single readings can be large or run the other way.
SMILES,Pf growth 96h,Shiga inhibitor,NS1 function inh,Cycloheximide cs,Pf growth 48h
Cn1c(SCC(=O)NC(C)(C)C)nnc1-c1ccc(C(C)(C)C)cc1,38.8%,1.9,-10.3%,-0.9,?
C=CCn1c(C(c2ccccc2)c2ccccc2)n[nH]c1=S,3.7µM*,-4.4,-1.8%,5.2,-20.4%
CC(C)(C)[C@@H]1C=C(C(=O)Nc2ccccc2)O[C@H](OCc2ccc(CO)cc2)C1,8.28µM*,49.6,-12.3%,26.2*,?
CCCNS(=O)(=O)c1cccc(C(=O)OCc2cc(=O)oc3cc(OC)ccc23)c1,?,61.1,10.3%,19.3*,?
Cc1cnc(C(=O)OCC(=O)N2CCc3ccccc3C2)cn1,23.4%,-16.2,2.1%,0.5,20.4%
O=C(c1cc(-c2ccc(Cl)c(Cl)c2)on1)N1CCCCC1,?,119.6*,-0.4%,40.0*,81.5%
CC(=O)c1cccc(NC(=S)NC(=O)c2ccc(Br)cc2)c1,-95.6%,32.0,14.1%,32.1*,16.6%
Cc1ccc2cc(CN(Cc3nnnn3C3CCCC3)C3CCCCC3)c(=O)[nH]c2c1C,?,69.7*,-12.6%,36.0*,15.8%
O=C(NC1CC2CCC(C1)N2Cc1nnnn1Cc1ccco1)NC12CC3CC(CC(C3)C1)C2 (stereo unspecified),.,-11.0,-13.0%,3.8,11.7µM*
CCC1Cc2c(nc(N)c3c(N)nc(N4CCCCC4)c(C#N)c23)O1 (stereo unspecified),?,-5.5,4.1%,-1.0,?
CC(=O)c1ccc(N2CCN(c3ccccc3O)CC2)c([N+](=O)[O-])c1,15.9%,2.4,-11.4%,6.0*,0.0%
COc1ccc(C(=O)O)cc1NCc1cccnc1,6.1%,-4.7,18.2%,-2.1,3.1%
CCOc1ccc(C(C(=O)NCC2CCCO2)N(C(=O)c2snc(C(N)=O)c2N)c2ccc(F)cc2)cc1 (stereo unspecified),21.2%,-6.2,9.9%,-2.5,?
O=[N+]([O-])c1ccc(N2CCN(C(=S)Nc3cccc(F)c3)CC2)cc1,-14.4%,-3.3,0.9%,-3.6,3.29µM*
COc1ccc(NC(=O)Nc2ccc3nccnc3c2)cc1,?,79.8,-6.4%,22.4*,103.9%
CCC(=O)Nc1cccc(NC(=S)NC(=O)c2cccc(C)c2)c1,145.1%,113.6*,-11.7%,60.2*,180.3%
Clc1ccc2c(NC3CCC(N4CCCCC4)CC3)ccnc2c1 (stereo unspecified),.,.,0.0%,.,.
CC(C)c1ccc2[nH]c(O)c(N=NC(=O)c3cccc(S(=O)(=O)Nc4ccc(Cl)cc4)c3)c2c1,22.4%,-17.8,2.3%,-2.3,4.0%
N=C1C(c2ccccc2)=C(O)CN1CCCO,14.7µM*,2.7,.,-3.4,?
COc1cc(/C=N/NC(N)=O)ccc1OC(=O)c1ccco1,10.1%,-15.4,.,0.4,-6.5%
N#Cc1nc(COc2cccc(Cl)c2)oc1NCc1ccco1,-19.1%,65.2,-39.2%,50.4*,.
Cc1ccsc1/C=N/NC(=O)c1ccc2nc[nH]c2c1,41.2%,31.7*,7.5%,20.6*,57.6%
COc1ccc(S(=O)(=O)N2CCOCC2)cc1NC(=O)CSc1nnc(C2CC2)n1N,-2.1%,-3.6,.,-3.0,17.1%
CCn1cc(Cl)c(C(=O)Nc2cc(C(=O)OC)cc(C(=O)OC)c2)n1,?,-8.1,1.5%,-3.7,24.7%
CN(C)c1ccc(-c2cc(O)c3ncccc3c2)cc1,5.22µM*,.,.,.,3.7µM*
SMILES,Pf growth 96h,Shiga inhibitor,NS1 function inh,Cycloheximide cs,Pf growth 48h
Cc1ccc(-c2c[n+](CC(=O)Nc3nc(-c4ccccc4)cs3)c3n2CCC3)cc1,?,22.8,0.4%,-2.5,?
O=C(Cn1cc2c(n1)CCCC2)NCc1ccccn1,34.1%,1.5,-2.9%,-1.1,4.3%
Cc1cc(SCC(=O)c2ccccc2)nc(=O)[nH]1,41.4%,85.2*,1.4%,63.3*,31.0%
C=C(C)CC(Nc1ccc(OC)cc1)c1ccco1 (stereo unspecified),41.4%,41.2,5.9%,5.7,-5.4%
Cc1nc2ccc3nc(NC(=O)C4COc5ccccc5O4)sc3c2s1 (stereo unspecified),?,18.4,-27.8%,2.7,-4.5%
O=C(Nc1ccccc1C(=O)NC(Cc1ccc(O)cc1)C(=O)O)c1ccccc1 (stereo unspecified),-18.0%,21.2,4.5%,-0.8,12.3%
